A3G deaminase = inhibitors of human APOBEC3G DNA deaminase; recombinant A3G, ssDNA deamination FAM/TAMRA fluorescence; inhibition, % at 20 µM; 330,000 compounds, 0.28% hits;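 active = inhibition of at least 40% at 20 µM, with no more than 30% in the related APOBEC3A deaminase screen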;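 also: plate controls were DMSO wells with A3G for no effect and wells lacking A3G enzyme for full effect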
Target sequence (Q9HC16 whole entry, looked up): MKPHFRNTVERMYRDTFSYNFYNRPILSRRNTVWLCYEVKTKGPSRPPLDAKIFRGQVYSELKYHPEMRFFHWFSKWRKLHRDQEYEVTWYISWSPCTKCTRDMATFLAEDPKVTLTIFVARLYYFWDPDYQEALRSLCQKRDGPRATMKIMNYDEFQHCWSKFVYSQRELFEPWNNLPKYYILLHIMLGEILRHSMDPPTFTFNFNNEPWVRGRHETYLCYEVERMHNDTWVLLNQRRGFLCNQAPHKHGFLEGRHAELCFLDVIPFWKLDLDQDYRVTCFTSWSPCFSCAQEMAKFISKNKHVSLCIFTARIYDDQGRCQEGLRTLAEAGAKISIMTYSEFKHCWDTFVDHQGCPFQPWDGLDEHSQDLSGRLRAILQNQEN
Cardio protect = modulators protecting cardiomyocytes from myocardial damage; H9c2 cardiomyocytes, H2O2 injury protection, ATPLite, 2 h; protection from H2O2 cell death, % at 20 µM; 360,000 compounds, 0.63% hits;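 active = compounds giving at least 50% protection of heart cells from peroxide-induced death in the single-dose screen, raw or plate-pattern-corrected value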;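 also: 0% = DMSO wells with peroxide and 100% = DMSO wells without peroxide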
APOBEC3A inh = human APOBEC3A DNA deaminase inhibition; P31941; recombinant A3A, FAM/TAMRA ssDNA deamination fluorescence; inhibition, % at 20 µM; 330,000 compounds, 0.41% hits; AID 493011;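 active = at least 40% inhibition at 20 µM here, with at most 30% in a related deaminase screen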;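 also: plate controls were A3A with DMSO for no effect and wells lacking A3A enzyme for full effect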
NadD block = NadD (S. aureus) enzyme inhibition; inhibition, % at 20 µM; AID 602399; 360,000 compounds, 0.78% hits; purified NadD enzyme, colorimetric absorbance read-out; in the data active = inhibition above about 26%
PfGluPho inh = PfG6PD (Plasmodium falciparum) enzyme inhibition | PfGluPho enzyme, NADPH resazurin-diaphorase fluorescence | inhibition, % at 20 µM | 350,000 compounds, 0.78% hits | AID 504690;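 active = inhibition reaching at least a set limit at 20 µM in the primary screen, cut at about 59% in these data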;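 also: 0% = DMSO wells with substrate and 100% = DMSO wells lacking glucose-6-phosphate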
H9c2 TAG inh = inhibitors of triacylglycerol accumulation | H9c2 cells, Nile Red lipid (TAG) fluorescence; cells loaded with 200 µM oleic acid | inhibition, % at 12.5 µM | 230,000 compounds, 0.66% hits | AID 651582;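 active = pattern-corrected inhibition of lipid staining of at least 50% with the nuclear-stain viability signal not falling by more than 50%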;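 also: 0% = DMSO wells and 100% = triacsin C control wells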
A3G conf = APOBEC3G (human) deaminase inhibition, confirmed; shares compounds with A3G deaminase; recombinant A3G ssDNA deaminase, UDG/FAM-TAMRA fluorescence; inhibition, % at 20 µM; 890 compounds, 72% hits; AID 493152;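 active = inhibition reaching a set limit in any replicate at 20 µM, the limit being 80% of the first screen's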
UDG ctr A3G = counter-screen for APOBEC3G inhibitors: E. coli UDG. shares compounds with A3G deaminase. UDG counterscreen, FAM/TAMRA oligo fluorescence. inhibition, % at 20 µM. 710 tested, under 10 active. AID 504715;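 active = compounds giving 40% or more inhibition at 20 µM in any one of the three replicates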;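 also: plate controls were DMSO wells with UDG and oligo for no effect and DMSO wells lacking both for full effect; inhibitors lower the FAM signal released by uracil excision and alkaline cleavage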
Target sequence (P12295 whole entry, looked up): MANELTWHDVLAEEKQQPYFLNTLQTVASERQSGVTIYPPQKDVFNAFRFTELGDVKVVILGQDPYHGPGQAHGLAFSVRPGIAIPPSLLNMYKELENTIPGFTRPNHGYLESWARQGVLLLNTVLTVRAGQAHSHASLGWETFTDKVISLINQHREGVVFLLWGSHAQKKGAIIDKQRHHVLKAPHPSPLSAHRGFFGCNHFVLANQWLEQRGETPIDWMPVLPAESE
An asterisk follows results filed as active; ! = repeats disagree. In the library only some 2.9% were active in any assay of this set; here they are far more common.

Results for Cc1nnc(N=c2ssnc2Cl)o1 ?
A3G deaminase: 74*; Cardio protect: -20; APOBEC3A inh: 3; NadD block: 5; PfGluPho inh: 116*; H9c2 TAG inh: 18; A3G conf: 89*; UDG ctr A3G: -3

Results for C=CCCC(=O)Nc1ccc(Br)cn1 ?
A3G deaminase: 55*; Cardio protect: -1; APOBEC3A inh: 0; NadD block: -1; PfGluPho inh: -5; H9c2 TAG inh: 2; A3G conf: 13

Results for Cc1ccc(Nc2nnns2)cc1 ?
A3G deaminase: 41*; Cardio protect: -2; APOBEC3A inh: 2; NadD block: 0; PfGluPho inh: 60*; H9c2 TAG inh: 3; A3G conf: 27*; UDG ctr A3G: -4

How did C=C(C)Cn1c(-c2cccs2)n[nH]c1=S do in these assays?
A3G deaminase: 55*; Cardio protect: -4; APOBEC3A inh: 2; NadD block: -2; PfGluPho inh: 33; H9c2 TAG inh: -9; A3G conf: 55*; UDG ctr A3G: 6

How did COc1ccccc1NC(=O)C(C)OC(=O)c1cccc(-n2cnnn2)c1 (stereo not drawn) do in these assays?
A3G deaminase: -7; Cardio protect: 1; APOBEC3A inh: -2; NadD block: -7; PfGluPho inh: -6; H9c2 TAG inh: -7

How did CC1CCN(S(=O)(=O)c2ccc(C(=O)N3CCCC(C(F)(F)F)C3)cc2)CC1 (stereo not drawn) do in these assays?
A3G deaminase: -2; Cardio protect: -12; APOBEC3A inh: 1; NadD block: -1; PfGluPho inh: -4; H9c2 TAG inh: -10

How did Cc1cc(C)cc(NC(=O)C(OC(=O)c2cccs2)c2ccccc2)c1 (stereo not drawn) do in these assays?
A3G deaminase: -2; Cardio protect: -2; APOBEC3A inh: -2; NadD block: -12; PfGluPho inh: 12

What do the screens show for `Cc1ccc(S(=O)(=O)N2CCOCC2)cc1C(=O)Nc1ccc(S(=O)(=O)Nc2nccs2)cc1`?
A3G deaminase: -1; Cardio protect: -1; APOBEC3A inh: 4; NadD block: -1; PfGluPho inh: -3; H9c2 TAG inh: 19

Results for COc1cccc2c(C)nc(Nc3nc(CSc4nnc(C)s4)cc(=O)[nH]3)nc12 ?
A3G deaminase: 41*; Cardio protect: 26; APOBEC3A inh: 25; NadD block: -7; PfGluPho inh: -4; H9c2 TAG inh: 48; A3G conf: 5

Results for CC(C)OC(=O)CSc1nnc(-c2ccc(C(C)(C)C)cc2)n1N ?
A3G deaminase: 42*; Cardio protect: -10; APOBEC3A inh: 3; NadD block: 0; PfGluPho inh: 49; H9c2 TAG inh: 1; A3G conf: 28

Results for COc1ccc(/C=N/n2c(-c3cc(C)[nH]n3)n[nH]c2=S)cc1OC ?
A3G deaminase: 43*; Cardio protect: 5; APOBEC3A inh: -1; NadD block: -2; PfGluPho inh: 28; H9c2 TAG inh: -4; A3G conf: 63*; UDG ctr A3G: 0

How did COc1ccc(/C=N/n2c(-c3cc(C)[nH]n3)n[nH]c2=S)cc1 do in these assays?
A3G deaminase: 46*; Cardio protect: 3; APOBEC3A inh: -6; NadD block: 5; PfGluPho inh: 12; H9c2 TAG inh: 6; A3G conf: 91*; UDG ctr A3G: -3

Results for S=c1[nH]nc(COc2ccccc2)n1/N=C/c1ccco1 ?
A3G deaminase: 59*; Cardio protect: -2; APOBEC3A inh: -4; NadD block: 2; PfGluPho inh: 14; H9c2 TAG inh: -12; A3G conf: 71*; UDG ctr A3G: -2

What do the screens show for `CCCCCn1c(=O)c2ccccc2n2c(CCl)nnc12`?
A3G deaminase: -4; Cardio protect: 0; APOBEC3A inh: 2; NadD block: -1; PfGluPho inh: -19; H9c2 TAG inh: 0

What do the screens show for `CCN(CC)CCNC(=O)c1ccc(NC(=O)Cc2ccc(OC)c(S(=O)(=O)N3CCOCC3)c2)cc1`?
Cardio protect: 4; NadD block: 4; PfGluPho inh: 6; H9c2 TAG inh: 2

What do the screens show for `CC(=O)c1ccc(NC(=O)c2ccc(NC(=O)c3ccco3)cc2)cc1`?
A3G deaminase: 57*; Cardio protect: -8; APOBEC3A inh: 16; NadD block: 7; PfGluPho inh: -7; H9c2 TAG inh: 14; A3G conf: 57*; UDG ctr A3G: 2

How did CCn1c(-c2ccc(C)cc2)n[nH]c1=S do in these assays?
A3G deaminase: 51*; Cardio protect: -16; APOBEC3A inh: 2; NadD block: -5; PfGluPho inh: 23; H9c2 TAG inh: 4; A3G conf: 29

Results for CCCCC(=O)NC(c1ccc(Cl)cc1Cl)c1ccc2cccnc2c1O (stereo not drawn) ?
A3G deaminase: -5; Cardio protect: 46; APOBEC3A inh: -1; NadD block: 11; PfGluPho inh: -19

Results for Cc1ccc(NNC(=O)c2ccno2)c(C)c1 ?
A3G deaminase: 46*; Cardio protect: -5; APOBEC3A inh: -5; NadD block: -4; PfGluPho inh: -2; H9c2 TAG inh: -2; A3G conf: -1; UDG ctr A3G: -5

How did Cc1nn(C)c(N)c1[N+](=O)[O-] do in these assays?
A3G deaminase: -3; Cardio protect: 2; APOBEC3A inh: -5; NadD block: -6; PfGluPho inh: 8; H9c2 TAG inh: -8

How did C=CCn1c(-c2sccc2C)n[nH]c1=S do in these assays?
A3G deaminase: 44*; Cardio protect: 4; APOBEC3A inh: 5; NadD block: 3; PfGluPho inh: 15; H9c2 TAG inh: 5; A3G conf: 7

What do the screens show for `CC1(C)S[C@@H]2[C@H](NC(=O)[C@H](N)c3ccccc3)C(=O)N2[C@H]1C(=O)O`?
A3G deaminase: 75*!; Cardio protect: 9; APOBEC3A inh: 6; NadD block: 2; PfGluPho inh: -20; H9c2 TAG inh: -2; A3G conf: 42*; UDG ctr A3G: 1

What do the screens show for `CCOC(=O)c1c(NC(=O)CCC(=O)O)sc2c1CCCCC2`?
A3G deaminase: 40*; Cardio protect: 8; APOBEC3A inh: 1; NadD block: 1; PfGluPho inh: 45; A3G conf: 23

How did COc1ccc(OC)c(-c2nnc(NC(=O)C(C)Sc3nncn3C)s2)c1 (stereo not drawn) do in these assays?
A3G deaminase: -2; Cardio protect: 11; APOBEC3A inh: -3; NadD block: 0; PfGluPho inh: 5; H9c2 TAG inh: -3

Assay outcomes from PubChem.
